From PubChem BioAssay (EPA / NIEHS)
A structure can be active in one record and inactive in another. Active and inactive are the calls of the source. The calls were made as follows: active = hit-call score of the fitted dose curve at least 0.9, where 1 is the maximum; inactive = score below 0.9.

Each compound was assayed on Matrix Metallopeptidase 9 (MMP9), MMP9 (gene 4318) (assay: BSK_BE3C_MMP9: BioMAP Diversity Plus: BE3C Assay for Matrix Metallopeptidase 9 (MMP9) Biomarker Activity (AID 2284283)). Settings: primary human bronchial epithelial cells.
Experimental: BSK_BE3C is a cell-based, multiplexed-readout assay that uses bronchial epithelial cell, a human lung primary cell, with measurements taken at 24 hours after chemical dosing in a 96-well plate.BSK_BE3C_MMP9 is an assay component measured in the BSK_BE3C assay. It measures MMP-9 antibody related to regulation of gene expression using ELISA technology.Data from the assay component BSK_BE3C_MMP9 was analyzed at the endpoint, BSK_BE3C_MMP9, in the positive analysis fitting direction relative to DMSO as the negative control and baseline of activity. Using a type of binding reporter, gain or loss-of-signal activity can be used to understand protein changes. To generalize the intended target to other relatable targets, this assay endpoint is annotated to the 'protease' intended target family, where the subfamily is 'matrix metalloproteinase'.
The levels of cell surface (or secreted, indicated by the prefix "s") biomarker endpoints were measured by ELISA. Overt cytotoxicity to cells in confluent adherent cultures (all systems other than the BT system) was assessed by measuring total protein levels using sulforhodamine B (SRB) staining in parallel cultures at the time of biomarker measurements, indicated as SRB endpoints. For proliferation assays for adherent cell types, individual cell types are cultured at sub-confluence and relative cell numbers quantified by SRB staining at time points optimized for each system (48 h: 3C and CASM3C systems; 72 h: BT and HDF3CGF systems; 96 h: SAg system). SRB was performed by staining cells with 0.1% SRB after fixation with 10% TCA and reading wells at 560 nm.Viability and proliferation of PBMC (T cells) was quantified by Alamar Blue reduction for the SAg and BT systems. For PBMC viability (referred to as PBMC Cytotoxicity within the assay endpoint names), cells were plated (75,000/well in a 96-well plate) and then chemical samples added for 1 h before addition of activators, SEB and TSST-1 (20 ng/mL final concentration each). Cells were incubated for 90 h. Then, Alamar Blue (20 uL/well) (Invitrogen, Cat DAL1100) was added for 6 h, and the plates were read with a fluorescence microplate reader at 546/580 nm (excitation/emission). For PBMC proliferation, cells were plated and activated as above but incubated for only 16 h prior to addition of Alamar Blue. Plates were read after 6 h.
In the case of `C[C@H]1C[C@@H]2[C@H]([C@@H](O)C[C@@]3(C)[C@H]2CC[C@]3(O)C(=O)CO)[C@@]2(C)C=CC(=O)C=C12`, the outcome is reported as “inactive”.
With `NCCNCCN` the outcome was “inactive”.
For `OC1OC[C@@H](O)[C@H](O)[C@H]1O` (stereo partly drawn), the outcome was “inactive”.
For `CC[Si](OC(C)=O)(OC(C)=O)OC(C)=O`, the AC50 was 6.87 µM (active) and the outcome was “inactive”.
In the case of `Nc1cc([N+](=O)[O-])ccc1O`, the outcome is reported as “inactive”.
With `Cc1cc(C2(c3cc(C)c(O)cc3C)OS(=O)(=O)c3ccccc32)c(C)cc1O` the outcome was “inactive”.
For `CC(=O)[C@H]1CC[C@H]2[C@@H]3CC=C4C[C@@H](O)CC[C@]4(C)[C@H]3CC[C@]12C`, the outcome was “inactive”.
`CC(=O)OCCC(C)CC(C)(C)C` (stereo not drawn) was tested, and the outcome was “inactive”.
`OC[C@H]1O[C@H](O[C@]2(CCl)O[C@H](CCl)[C@@H](O)[C@@H]2O)[C@H](O)[C@@H](O)[C@H]1Cl` was tested, and the outcome was “inactive”.
With `COc1cc(C=O)ccc1OC(=O)C(C)C` the outcome was “inactive”.
`CCC(=O)OCc1ccccc1` was tested, and the outcome was “inactive”.
In the case of `C=CCOC(=O)CCC1CCCCC1`, the outcome is reported as “inactive”.
